Screens (PubChem)
An excerpt weighted towards active compounds, which were near 21% of everything screened.
DRD3 antagonist: blocks the human D3 dopamine receptor. AID 652054. P35462. max response, negative = inhibition, %. hit rate 2.5% among 360,000. D3R cells, DiscoveRx beta-arrestin luminescence, antagonist mode; stronger effect = lower value; in the data active = max response below about -50%; inconclusive = no clear call, values can overlap the other calls; also: % is scaled to controls: 0 for no effect and ±100 for the full control effect
Target sequence (P35462 whole entry, looked up): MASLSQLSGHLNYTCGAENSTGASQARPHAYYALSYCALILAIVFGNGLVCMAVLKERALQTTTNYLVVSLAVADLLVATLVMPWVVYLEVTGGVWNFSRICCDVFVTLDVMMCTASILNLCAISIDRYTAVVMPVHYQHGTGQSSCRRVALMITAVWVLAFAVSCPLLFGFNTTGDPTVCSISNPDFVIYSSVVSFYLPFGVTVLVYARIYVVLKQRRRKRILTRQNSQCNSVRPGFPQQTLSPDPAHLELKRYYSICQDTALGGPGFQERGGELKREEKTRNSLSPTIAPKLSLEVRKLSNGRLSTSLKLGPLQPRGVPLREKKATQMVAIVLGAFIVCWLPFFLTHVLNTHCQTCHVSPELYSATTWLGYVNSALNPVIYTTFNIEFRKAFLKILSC
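Cells expressing the human receptor were seeded at 1500 cells/well, incubated overnight at 37 degrees C in 5% CO2, then exposed to library compounds with dopamine controls for 90 minutes at 37 degrees C before luminescent detection.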
DT40 TDP1 no CPT: qHTS for Inhibitors of human tyrosyl-DNA phosphodiesterase 1 (TDP1): qHTS in cells in absence of CPT. DT40 Tdp1-/- hTDP1 cells, no CPT, ATP luminescence, 48 h. AID 686978, 2013. hit rate 15% among 420,000. Potency, µM (series often up to 46.2 µM), for inactives: top-dose activity change, negative = growth inhibition, usual class: inhibitors; also: potency is read from the fitted curve at half-maximal effect; % is scaled to controls: 0 for no effect and ±100 for the full control effect; nearly all actives have a fitted effect of over 55% in size
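Luminescent ATP content (CellTiter-Glo) served as the growth readout. Knockout chicken DT40 cells expressing human TDP1 were exposed to compounds without camptothecin for a minimum 48 hr at 37 °C.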
ClpP mod: qHTS Assay for Activators of ClpP; purified B. subtilis ClpP, FRET peptide cleavage, 20 min; Potency, µM (titrated, usually from 57.5 µM), inactives show top-dose activity change, negative = active; hit rate 1.9% among 340,000; AID 651965, 2013; active = well fitted falling curve with a large enough effect; inconclusive = small, poorly fitted or top-dose-only effect; inactive = no such curve, though single readings can be large or run the other way; also: potency is read from the fitted curve at half-maximal effect; the source files actives as falling curves though it sought activators and does not explain the sign; nearly all actives have a fitted effect of over 65% in size
Target sequence (P80244 whole entry, looked up): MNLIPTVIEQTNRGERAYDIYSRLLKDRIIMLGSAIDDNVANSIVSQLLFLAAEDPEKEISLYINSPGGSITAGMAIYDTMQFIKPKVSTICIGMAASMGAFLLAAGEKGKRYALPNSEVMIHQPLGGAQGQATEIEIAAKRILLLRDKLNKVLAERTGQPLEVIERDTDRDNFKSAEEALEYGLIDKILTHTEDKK
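ClpP 10 microg/mL final, pH 8 Tris/KCl buffer with BSA, glycerol, Tween-20; compound pinned in; FRET-FV substrate; RT 20 min; Ex320/Em430; ΔFRET vs ADEP 5.8 microM, DMSO, no enzyme.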
D3 ag: agonists of human D3 dopamine receptor; P35462; D3R DiscoveRx beta-arrestin cells, luminescence, 90 min; max activation, %; hit rate 0.58% among 410,000; in the data active = max activation above about 30%; also: 0% is about no effect
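Agonist-mode cell screen: cells plated at 1500/well and incubated overnight at 37 °C, then exposed to library compounds for 90 min at 37 °C. Detection reagent was added for 30–60 min at room temperature, and luminescence was read.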
DT40 TDP1 CPT: DT40-hTDP1 cell growth loss with CPT; AID 686979; Potency, µM (highest dose often 46.2 µM), without a hit: at the top dose activity change, negative = growth inhibition, actives largely listed as inhibitors; chicken DT40 Tdp1-/-;hTDP1 cells + 20 nM CPT, ATP luminescence, 48 h; hit rate 12% among 420,000; also: potency is read from the fitted curve at half-maximal effect; % is scaled to controls: 0 for no effect and ±100 for the full control effect; nearly all actives have a fitted effect of over 55% in size
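Cell growth measured by CellTiter-Glo luminescence after a minimum 48 h, 37 C compound exposure with 20 nM CPT in Tdp1-knockout DT40 cells stably expressing hTDP1, seeded 400/well; qHTS titration format.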
IL-1B inflam inh: inflammasome signaling inhibition, IL-1 beta readout; THP-1 LPS/ATP IL-1B secretion, AlphaLISA, 16 h; stronger effect = lower value; hit rate 4.7% among 360,000; AID 743279; activity change, % at 57.5 µM; in the data active = activity change below about -50%; inconclusive = mostly about -30% to -49%; also: % is scaled to controls: 0 for no effect and ±100 for the full control effect
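Secreted IL-1B measured by AlphaLISA bead assay after 16 h compound exposure of THP-1 cells; compounds (final up to 57.5 uM) added 1 h before LPS (250 ng/mL) and ATP (1.25 mM) stimulation; lower signal means less secretion.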
An asterisk follows results filed as active; u = inconclusive; x = no result shown; [ ] = dose if it differs, or a comment. Unless noted, calls follow the shape of the dose curve; as a rule, active = well fitted inhibition curve with a large enough effect; inconclusive = small, poorly fitted or top-dose-only effect; inactive = flat fitted curve, though single readings scatter.

SMILES	DRD3 antagonist	DT40 TDP1 no CPT	ClpP mod	D3 ag	DT40 TDP1 CPT	IL-1B inflam inh
COc1cc2c(cc1OC)CN(C(=O)c1ccc(S(=O)(=O)N3CCCCC3)cc1)CC2	24	16µM*	-3%	2	26µM*	-2
CCOC(=O)c1nn(-c2ccc(OC)cc2)c(=O)c2c(N)scc12	21	-1%	0%	-2	-1%	-4
CCC(C)n1c(SCC(=O)Nc2ccccc2C(=O)OC)nc2ccsc2c1=O (configuration not stated)	x	18µM*	31%	2	16µM*	x
Cc1ccc(S(=O)(=O)NCCc2nnc3ccc(SCc4ccccc4F)nn23)cc1	x	21µM*	-2%	9	18µM*	x
O=C(/C=C/c1ccc(O)c(O)c1)NC(=O)c1ccccc1O	-11	14%[9.04 µM]	-3%	5	15%[9.04 µM]	0
C=CCn1c(CCNC(=O)c2ccco2)nc2ccccc21	-74*	-3%	-1%	-27	10%	13
Cc1ccc(SCc2c(C#N)c3ccccc3n2C)cc1	-3	21µM*	-1%	-8	21µM*	-3
CCOc1ccc(-n2c(=O)c3c(C)c(C)sc3n(CC(=O)N(CC)Cc3ccccc3)c2=O)cc1	x	12µM*	1%	9	18µM*	x
O=C(c1ccc2c(c1)N(Cc1ccccc1)C(=O)c1ccccc1S2=O)N1CCC(Cc2ccccc2)CC1 (configuration not stated)	x	6.5µM*	4%	-12	6.5µM*	x
Cc1c(=O)n(OCc2cccc(F)c2)c2ccccc2[n+]1[O-]	17	u	-18%	9	-6%	0
CCc1ccc(Cn2c(CNS(=O)(=O)c3ccc(Cl)s3)nc3cccnc32)cc1	x	16µM*	0%	16	16µM*	x
COc1ccc(NC(=O)c2oc3ccccc3c2C)cn1	0	-12%	-2%	-1	u	34
Cc1cccc(C2CC3(CC(C)(C)NC(=S)N3)Oc3cc(O)ccc32)c1 (configuration not stated)	-10	13µM*	x	-9	21µM*	-73*
Cc1ccsc1/C=N/NC(=O)c1sccc1C	-21	u	1%	3	u	5
O=C(c1ccccc1)N1CCN(C2CCCCC2)CC1	-25	u	0%	-12	-8%	15
Cc1nc2ccc(Br)cc2c2c1CC(CO)O2 (configuration not stated)	-14	2%	4%	-1	-6%	15
COc1cccc(N2CCN(C(=O)c3cc4c(=O)n(Cc5cccs5)ccc4nc3C)CC2)c1	x	u	-16%	-5	23µM*	x
CCOc1cc2c(cc1OCC)C(CC(=O)O)N(C(=O)Nc1ccc(Br)c(C)c1)CC2 (configuration not stated)	x	u	-8%	-5	-12%	x
C/C=C/c1cccc(-c2nc(C(=O)N3CCCCC3)cc3c2[C@H](CCO)N(C(=O)NC(C)C)C3)c1	0	-21%	0%	-9	-10%	1
CCOC(=O)C1CCN(c2ncnc3c2[nH]c2cccc(OC)c23)CC1	0	26µM*	9%	-3	u	u
CCCCC(=O)N(C)c1c(CC)nc2c(OCc3ccccc3C)cccn12	-19	29µM*	-1%	-1	29µM*	-22
COCCNCC(O)CON=C1c2ccccc2-c2ccccc21 (configuration not stated)	-1	u	-1%	-10	u	-77*
O=C(CSC(=S)N1CCCCC1)N1N=CCC1c1ccccc1 (configuration not stated)	-26	u	0%	-32	-20%	-8
CS(=O)(=O)N1CCc2cc(C(=O)NCc3ccccc3)ccc21	x	-26%	-2%	-9	-8%	x
CC(C)(C)OC(=O)CNC(=O)c1[nH]cnc1C(=O)NCC(=O)OCc1ccccc1	67	u	1%	71*	u	14
SMILES	DRD3 antagonist	DT40 TDP1 no CPT	ClpP mod	D3 ag	DT40 TDP1 CPT	IL-1B inflam inh
Cc1ccc2c(c1)N(CC(=O)Nc1c(C)cccc1C)C(=O)c1cccnc1O2	-11	16%	0%	-6	-6%	0
O=C(NCc1ccccc1)C1=C[C@@H](c2coc3ccccc3c2=O)C[C@@H](OCc2ccc(CO)cc2)O1	26	9.2µM*	1%	8	10µM*	-9
CNC(=S)N1N=C(c2ccccc2)CC1c1ccc(OC)c(OC)c1 (configuration not stated)	-8	-27%	-1%	1	-17%	43
Cc1csc(NC(=O)C2COc3ccccc3O2)n1 (configuration not stated)	16	-20%	1%	-5	u	16
O=[N+]([O-])c1ccc(/C=C/c2ccc3cccc(O)c3n2)cc1	4	16µM*	0%	-5	21µM*	7
O=C(NC(c1ccc(Cl)cc1)c1cnccn1)C1CCN(CCOc2ccc(F)cc2)CC1 (configuration not stated)	u	18µM*	2%	-26	u	u
COc1ccc(C(=O)CN2C(=O)NC3(CCc4ccccc43)C2=O)cc1 (configuration not stated)	9	6%	-1%	0	-4%	5
COc1ccc(OCC(=O)Nc2ccccc2C(=O)N2CCOCC2)cc1	-2	-8%	-4%	-4	0%	16
O=C1NC[C@H](Cc2ccc(O)cc2)N(CCc2cccc(F)c2)C1=O	-24	-17%	-2%	-6	-10%	-19
CCc1nc2nc(C)cc(Nc3ccc(OC)cc3)n2n1	x	-6%	1%	4	u	x
Cc1cccc(NC(=O)COC(=O)c2ccc3nc(C)c(C)nc3c2)c1	-58*	3%	-5%	-1	-5%	-11
CCCCCCSc1nnc(-c2cnn(-c3ccccc3)c2-n2cccc2)n1C	u	21µM*	-2%	6	u	-16
COC(=O)c1ccc(C2Nc3c(C)cc(C)cc3C3C=CCC32)cc1 (configuration not stated)	x	u	-1%	9	u	x
Cc1cccn2c(=O)c3cc(C(=O)NC4CCCCC4)c(=N)n(CCN4CCOCC4)c3nc12	16	u	4%	5	u	12
COc1ccc(CNCC(O)(c2ccc(F)cc2)c2ccc(F)cc2)cc1OC	-19	16µM*	0%	-21	u	u
CCC(=O)c1cc2c(C)cc(=O)oc2c(C)c1OC	-28	-8%	-27%	0	8%	0
CCCCN1C(=O)C(CC(=O)NC(c2ccccc2)c2ccccc2)CC(C(=O)N2CCCCCC2)=C1C (configuration not stated)	-20	u	1%	5	u	-1
